# Experimental data from PubChem BioAssay (NCI).
# Compounds without any hit were thinned out: in the full panel of roughly 83,000, 20% have a hit.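 Testing used 96-well plates and a 48-hour single-concentration exposure. Example: -40 means 40% of the starting cells died.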 Unmarked numbers belong to inactive results. The source made the active and inactive calls. The calls were made as follows: active = growth percent below 10; inactive = the rest.
# System: MDA-MB-468 breast
# Assay: NCI-60 one-dose screen, 48 h (100 = growth as untreated, 0 = no growth, -100 = all killed)
# Conditions: 10 µM unless noted
row,Compound,growth
1,Nc1c(C(=O)Nc2ccccc2)sc2nc3c(cc12)CCCC3,31.1%
2,O=C1c2cccc3cccc(c23)C(=O)N1N1C(=O)c2cccc3c(N4CCOCC4)ccc(c23)C1=O,99.9%
3,COC(=O)c1cc(-c2ccccc2)[nH]c1N/N=C/c1c(Cl)cccc1Cl,-7.8% (active)
